# In PubChem BioAssay (EPA / NIEHS):
# Records with an inconclusive call do not appear. The source made the active and inactive calls. How the source made its calls, unless noted: active means hit-call score of the fitted dose curve at least 0.9, where 1 is the maximum; inconclusive means response in the unintended direction; inactive means score below 0.9.
# How the values were obtained:
# [1] = molecular target: T1, Thyroid hormone receptor alpha (Rattus norvegicus) + Thyroid hormone receptor beta (Rattus norvegicus) (UniProt P18113+P63059); test: TOX21_TR_LUC_GH3_Agonist_Followup: Tox21 GH3 Thyroid Hormone Receptor Agonism Luciferase Follow-Up Assay (AID 2283939)
# T1 sequence (P63059 whole entry, looked up): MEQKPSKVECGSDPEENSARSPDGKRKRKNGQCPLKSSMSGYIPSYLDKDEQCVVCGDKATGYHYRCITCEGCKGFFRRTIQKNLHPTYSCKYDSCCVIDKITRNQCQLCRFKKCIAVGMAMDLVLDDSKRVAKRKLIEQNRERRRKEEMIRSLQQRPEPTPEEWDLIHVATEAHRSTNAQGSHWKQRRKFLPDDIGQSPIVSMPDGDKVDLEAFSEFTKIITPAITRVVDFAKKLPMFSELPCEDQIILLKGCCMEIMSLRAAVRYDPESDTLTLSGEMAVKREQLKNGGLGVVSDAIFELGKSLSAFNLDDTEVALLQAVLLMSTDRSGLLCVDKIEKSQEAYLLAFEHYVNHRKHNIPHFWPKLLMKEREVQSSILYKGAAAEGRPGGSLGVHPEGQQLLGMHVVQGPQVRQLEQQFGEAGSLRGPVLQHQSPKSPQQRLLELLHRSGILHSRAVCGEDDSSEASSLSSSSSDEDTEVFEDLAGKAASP
# T1 sequence (P18113 whole entry, looked up): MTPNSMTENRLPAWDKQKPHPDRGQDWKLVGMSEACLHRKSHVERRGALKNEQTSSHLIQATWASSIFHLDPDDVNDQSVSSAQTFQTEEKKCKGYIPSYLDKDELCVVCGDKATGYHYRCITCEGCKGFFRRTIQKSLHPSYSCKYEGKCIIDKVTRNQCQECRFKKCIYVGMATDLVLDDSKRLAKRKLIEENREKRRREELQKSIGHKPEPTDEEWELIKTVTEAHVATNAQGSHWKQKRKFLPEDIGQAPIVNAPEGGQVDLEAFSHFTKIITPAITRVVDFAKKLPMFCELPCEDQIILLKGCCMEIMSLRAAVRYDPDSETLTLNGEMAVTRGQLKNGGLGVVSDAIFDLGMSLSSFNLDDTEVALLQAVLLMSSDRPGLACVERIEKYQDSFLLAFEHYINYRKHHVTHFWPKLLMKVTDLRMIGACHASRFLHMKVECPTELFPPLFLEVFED
# In short: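 Rat GH3 cells (1,500/well) in serum-free assay medium, treated with 15-point series, 92 uM to 5 nM final, for 24 h at 37C. Luciferase via ONE-Glo luminescence; gain of signal fitted against DMSO, T3 positive control.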
# THRA (gene 7067) [2] = molecular target: THRA (gene 7067) (UniProt P10827); test: TOX21_TRA_COA_Agonist_Followup_ratio: Tox21 Thyroid Hormone Receptor alpha Agonism through Coactivator Recruitment Follow-Up Assay, Ratio (AID 2283948; active means hit-call score of the fitted dose curve at least 0.9, where 1 is the maximum; inactive means score below 0.9)
# Chain of THRA (gene 7067) (P10827 whole entry, looked up, the tested form may be a part): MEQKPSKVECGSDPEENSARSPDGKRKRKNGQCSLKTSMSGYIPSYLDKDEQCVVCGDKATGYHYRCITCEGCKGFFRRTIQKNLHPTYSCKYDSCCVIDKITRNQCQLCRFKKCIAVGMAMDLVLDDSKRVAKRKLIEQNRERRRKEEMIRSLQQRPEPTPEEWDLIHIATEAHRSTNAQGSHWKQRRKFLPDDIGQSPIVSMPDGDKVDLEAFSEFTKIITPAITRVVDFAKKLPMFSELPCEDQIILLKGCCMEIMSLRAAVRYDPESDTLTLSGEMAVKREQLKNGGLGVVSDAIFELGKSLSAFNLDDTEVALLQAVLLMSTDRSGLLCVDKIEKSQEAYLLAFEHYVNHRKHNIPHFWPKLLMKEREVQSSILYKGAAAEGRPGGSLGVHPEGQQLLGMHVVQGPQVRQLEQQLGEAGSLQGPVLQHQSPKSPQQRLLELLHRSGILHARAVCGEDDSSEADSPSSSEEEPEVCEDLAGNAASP
# In short: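 GST-TRa LBD 2.5 nM + 0.10% BSA + cpd; add fluorescein-SRC-2 200 nM, Tb-anti-GST 2 nM. TR-FRET ex 340, em 520/495 ratio. Norm: DMSO 0%, T3 100%; gain-of-signal fit.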
# PGR (gene 5241) [3] = molecular target: PGR (gene 5241) (UniProt P06401); test: TOX21_PR_BLA_Followup_Antagonist_ratio: Tox21 HEK293 Progesterone Receptor (PR) Antagonism Beta-lactamase Follow-Up Assay, Ratio (AID 2283934)
# Chain of PGR (gene 5241) (P06401 whole entry, looked up): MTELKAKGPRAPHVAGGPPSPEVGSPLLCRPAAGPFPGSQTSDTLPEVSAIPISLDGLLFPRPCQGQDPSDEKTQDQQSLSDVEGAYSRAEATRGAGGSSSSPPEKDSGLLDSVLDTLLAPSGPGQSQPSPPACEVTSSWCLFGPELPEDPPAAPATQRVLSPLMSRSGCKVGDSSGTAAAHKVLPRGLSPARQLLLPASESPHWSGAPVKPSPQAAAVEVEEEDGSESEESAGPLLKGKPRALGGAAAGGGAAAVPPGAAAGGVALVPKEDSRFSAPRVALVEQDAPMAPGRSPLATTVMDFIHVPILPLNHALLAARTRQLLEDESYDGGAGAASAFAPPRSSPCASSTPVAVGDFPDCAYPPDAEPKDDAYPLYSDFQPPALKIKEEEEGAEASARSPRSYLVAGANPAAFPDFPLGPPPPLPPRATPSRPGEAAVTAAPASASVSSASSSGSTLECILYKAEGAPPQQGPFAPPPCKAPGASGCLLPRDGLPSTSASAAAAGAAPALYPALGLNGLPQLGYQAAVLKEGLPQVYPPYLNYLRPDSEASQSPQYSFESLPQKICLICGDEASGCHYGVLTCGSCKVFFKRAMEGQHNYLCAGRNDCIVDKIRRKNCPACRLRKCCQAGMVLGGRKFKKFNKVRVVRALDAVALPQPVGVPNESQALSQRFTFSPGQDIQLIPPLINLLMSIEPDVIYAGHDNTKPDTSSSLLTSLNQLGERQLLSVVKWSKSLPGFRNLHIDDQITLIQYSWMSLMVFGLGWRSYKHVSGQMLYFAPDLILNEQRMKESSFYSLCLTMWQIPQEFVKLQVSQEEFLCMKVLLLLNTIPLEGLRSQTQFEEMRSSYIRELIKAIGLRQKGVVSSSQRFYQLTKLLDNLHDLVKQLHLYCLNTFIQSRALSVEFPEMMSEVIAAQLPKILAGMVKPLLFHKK
# In short: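 HEK293T PR-UAS-bla, 2% CS-FBS; 6 hr plating, then cpd + R5020 (1 nM final), 16 hr 37C/5% CO2. B/G FRET substrate 2 h RT. Ratio ch2/ch1 vs DMSO; CellTiter-Glo viability multiplexed, autofluorescence checked.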
# [4] = TOX21_PR_BLA_Followup_Agonist_viability: Viability Assessment in the Tox21 HEK293 Progesterone Receptor (PR) Agonism Beta-lactamase Follow-Up Assay (AID 2283935);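 further: cells exposed to compound for 16 hr at 37 °C; signal loss means lower viability so actives are cytotoxic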
# In short: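 HEK293T PR-UAS-bla, 3,000 cells/well, 2% CS-FBS; 6 hr pre-incubation; cpd in DMSO, 16 hr 37C; LiveBLAzer 2 hr RT, then CellTiter-Glo 30 min RT, luminescence. Decrease = lost viability.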
# [5] = TOX21_PR_LUC_Followup_Antagonist_viability: Viability Assessment in the Tox21 HEK293 Progesterone Receptor (PR) Antagonism Luciferase Follow-Up Assay (AID 2283940)
# In short: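 Multiplexed viability counter-screen: after 5 days in charcoal-stripped-FBS medium, HEK293-PR-A-luc cells are plated, pinned with DMSO-dissolved compounds for 16 h at 37C, and ATP content is quantified luminescently via CellTiter-Glo.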
# [6] = TOX21_PR_LUC_Followup_Agonist_viability: Viability Assessment in the Tox21 HEK293 Progesterone Receptor (PR) Agonism Luciferase Follow-Up Assay (AID 2283941);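 further: loss of signal means cytotoxicity so actives lower viability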
# In short: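 Cells were kept 5 days in charcoal-stripped serum medium before plating HEK293-PR-A-luc at 3,000 cells/well. After 5 h they received DMSO-dissolved compound and incubated 16 h at 37C. Viability was taken from CellTiter-Glo ATP luminescence.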
# [7] = CEETOX_H295R_OHPREG_noMTC: CeeTox H295R High-throughput Steroidogenesis Assay for OH-Pregnenolone (OHPREG), maximum tolerated concentration (MTC) filtered results only (AID 2283912; active means hit-call score of the fitted dose curve at least 0.9, where 1 is the maximum; inactive means score below 0.9); conditions: actives raise or lower the signal
# In short: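 H295R human adrenal cells, forskolin-prestimulated (10 uM, 48 h), then exposed to test chemical in 0.1% DMSO for 48 h. 17alpha-hydroxypregnenolone in medium measured by HPLC-MS/MS after MTBE extraction; bidirectional fit versus DMSO, concentrations not MTC-filtered.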
# [8] = CEETOX_H295R_OHPROG_noMTC: CeeTox H295R High-throughput Steroidogenesis Assay for OH-Progesterone (OHPROG), maximum tolerated concentration (MTC) filtered results only (AID 2283914; active means hit-call score of the fitted dose curve at least 0.9, where 1 is the maximum; inactive means score below 0.9); conditions: actives raise or lower the signal
# In short: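 H295R human adrenal cells prestimulated 48 h with 10 uM forskolin, then exposed 48 h to test chemical (0.1% DMSO final). Medium 17alpha-hydroxyprogesterone extracted with MTBE, quantified by HPLC-MS/MS; bidirectional fit versus DMSO, concentrations not MTC-filtered.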
# [9] = CEETOX_H295R_CORTISOL_noMTC: CeeTox H295R High-throughput Steroidogenesis Assay for Cortisol, maximum tolerated concentration (MTC) filtered results only (AID 2283916; active means hit-call score of the fitted dose curve at least 0.9, where 1 is the maximum; inactive means score below 0.9); conditions: actives raise or lower the signal
# In short: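 H295R adrenal cells were pre-stimulated 48 h with 10 uM forskolin, then exposed 48 h to test chemical in 0.1% DMSO. Medium cortisol was measured by MTBE extraction and HPLC-MS/MS; bidirectional fit versus DMSO, concentrations not MTC-filtered.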
# [10] = CEETOX_H295R_CORTIC_noMTC: CeeTox H295R High-throughput Steroidogenesis Assay for Corticosterone (CORTIC), maximum tolerated concentration (MTC) filtered results only (AID 2283917; active means hit-call score of the fitted dose curve at least 0.9, where 1 is the maximum; inactive means score below 0.9); conditions: actives raise or lower the signal
# In short: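 H295R, 10 uM forskolin prestim 48 h → test chem (0.1% DMSO final) 48 h → media MTBE extraction → HPLC-MS/MS corticosterone. Bidirectional fit vs DMSO baseline; no MTT-based MTC filtering.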
# [11] = CEETOX_H295R_DOC_noMTC: CeeTox H295R High-throughput Steroidogenesis Assay for DOC, maximum tolerated concentration (MTC) filtered results only (AID 2283918; active means hit-call score of the fitted dose curve at least 0.9, where 1 is the maximum; inactive means score below 0.9); conditions: actives raise or lower the signal
# In short: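 H295R cells prestimulated 48 h with 10 uM forskolin, then exposed 48 h to test chemical (0.1% DMSO final). Medium 11-deoxycorticosterone extracted with MTBE, quantified by HPLC-MS/MS; bidirectional fit versus DMSO, concentrations not MTC-filtered.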
# [12] = CEETOX_H295R_PROG_noMTC: CeeTox H295R High-throughput Steroidogenesis Assay for Progesterone (PROG), maximum tolerated concentration (MTC) filtered results only (AID 2283920; active means hit-call score of the fitted dose curve at least 0.9, where 1 is the maximum; inactive means score below 0.9); conditions: actives raise or lower the signal
# In short: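 H295R human adrenal cells were prestimulated 48 h with 10 uM forskolin, then exposed 48 h to test chemical (0.1% DMSO final). Progesterone in medium was quantified by HPLC-MS/MS; bidirectional fitting versus DMSO, concentrations not MTC-filtered.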
# [13] = CEETOX_H295R_ESTRADIOL_noMTC: CeeTox H295R High-throughput Steroidogenesis Assay for Estradiol, maximum tolerated concentration (MTC) filtered results only (AID 2283919; active means hit-call score of the fitted dose curve at least 0.9, where 1 is the maximum; inactive means score below 0.9); conditions: actives raise or lower the signal
# In short: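 H295R human adrenal cells pre-stimulated 48 h with 10 uM forskolin, then exposed 48 h to chemical (0.1% DMSO final). Estradiol in medium measured by HPLC-MS/MS after MTBE extraction and dansyl derivatization; bidirectional fit versus DMSO, concentrations not MTT-filtered.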
# [14] = CEETOX_H295R_ESTRONE_noMTC: CeeTox H295R High-throughput Steroidogenesis Assay for Estrone, maximum tolerated concentration (MTC) filtered results only (AID 2283921; active means hit-call score of the fitted dose curve at least 0.9, where 1 is the maximum; inactive means score below 0.9); conditions: actives raise or lower the signal
# In short: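 H295R cells prestimulated 48 h with 10 uM forskolin, then exposed 48 h to chemical in 0.1% DMSO; medium estrone measured by HPLC-MS/MS after MTBE extraction and dansyl derivatization, fitted bidirectionally versus DMSO without MTT-based MTC filtering.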
# [15] = TOX21_PR_BLA_Followup_Antagonist_viability: Viability Assessment in the Tox21 HEK293 Progesterone Receptor (PR) Antagonism Beta-lactamase Follow-Up Assay (AID 2283936);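 further: hits lower the luminescence signal meaning cytotoxicity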
# In short: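 PR-UAS-bla HEK293T cells (3,000/well, 2% charcoal-stripped FBS) given compound plus R5020 agonist, 16 h at 37C. CellTiter-Glo added after bla read, 30 min at room temperature; luminescence loss indicates cytotoxicity.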
# PGR (gene 5241) [16] = molecular target: PGR (gene 5241) (UniProt P06401); test: TOX21_PR_LUC_Followup_Antagonist: Tox21 HEK293 Progesterone Receptor (PR) Antagonism Luciferase Follow-Up Assay (AID 2283938);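 further: curve fitted upward as signal gain over DMSO baseline despite antagonist label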
# In short: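 Luminescence from ONE-Glo reagent, measured after 30 min at room temperature, served as readout. Cells (HEK293 carrying PR-A-luc) had been treated 16 h at 37C with DMSO-dissolved compounds. Activity was fitted against DMSO controls.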
# PGR (gene 5241) [17] = molecular target: PGR (gene 5241) (UniProt P06401); test: TOX21_PR_BLA_Followup_Agonist_ratio: Tox21 HEK293 Progesterone Receptor (PR) Agonism Beta-lactamase Follow-Up Assay, Ratio (AID 2283933)
# In short: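 HEK293T PR-UAS-bla, 2% CS-FBS; 6 hr preincubation, cpd/DMSO pinned, 16 hr 37C/5% CO2; LiveBLAzer B/G 2 hr RT; FRET ch2/ch1 ratio, agonist direction vs DMSO. Viability by CellTiter-Glo in same wells.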
# PGR (gene 5241) [18] = molecular target: PGR (gene 5241) (UniProt P06401); test: TOX21_PR_LUC_Followup_Agonist: Tox21 HEK293 Progesterone Receptor (PR) Agonism Luciferase Follow-Up Assay (AID 2283937; active means hit-call score of the fitted dose curve at least 0.9, where 1 is the maximum; inactive means score below 0.9)
# In short: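 Cells: HEK293-PR-A-luc, 3,000/well, 10% charcoal-stripped FBS assay medium. Compound added after 5 h; 16 h, 37C, 0% CO2. ONE-Glo luciferase, luminescence. Positive fit vs DMSO.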
# [19] = molecular target: T1, Thyroid hormone receptor alpha (Rattus norvegicus) + Thyroid hormone receptor beta (Rattus norvegicus); test: TOX21_TR_LUC_GH3_Antagonist_Followup: Tox21 GH3 Thyroid Hormone Receptor Antagonism Luciferase Follow-Up Assay (AID 2283942)
# In short: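 Rat pituitary GH3 cells with a TRα/TRβ-driven luciferase reporter, 5 h attachment, then 15 concentrations (92 uM to 5nM final) plus 1.0 nM T3 agonist, 24 h at 37C/5% CO2. ONE-Glo luminescence; signal change fitted against DMSO baseline.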
# THRA (gene 7067) [20] = molecular target: THRA (gene 7067) (UniProt P10827); test: TOX21_TRA_COA_Antagonist_Followup_ratio: Tox21 Thyroid Hormone Receptor alpha Antagonism through Coactivator Recruitment Follow-Up Assay, Ratio (AID 2283953)
# In short: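 520:495 nm emission ratio (excitation 340 nm) reports fluorescein-SRC-2 peptide recruitment to GST-TRα LBD by TR-FRET with Tb anti-GST antibody. Values were normalized to DMSO (0%) and T3 control wells (100%); loss of signal indicated antagonism.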
structure (smiles),measurement,setting,value
OCCCCC(O)CO (stereo not given),outcome,[1],inactive
same,outcome,THRA (gene 7067) [2],inactive
Cc1cc(C)nc(NS(=O)(=O)c2ccc(N)cc2)n1,outcome,[1],inactive
same,outcome,THRA (gene 7067) [2],inactive
O=c1c(O)c(-c2ccc(O)cc2)oc2cc(O)cc(O)c12,AC50,PGR (gene 5241) [3],43.7 µM (active)
same,outcome,[4],inactive
same,outcome,[5],inactive
same,outcome,[6],inactive
CC=Cc1ccc(OC)c(OC)c1,outcome,[7],inactive
same,outcome,[8],inactive
same,outcome,[9],inactive
same,AC50,[10],39.5 µM (active)
same,outcome,[11],inactive
COc1ccc(OC)c(N=Nc2c(O)ccc3ccccc23)c1,outcome,[7],inactive
same,outcome,[8],inactive
same,outcome,[9],inactive
same,outcome,[10],inactive
same,outcome,[11],inactive
same,outcome,[12],inactive
O=C(Nc1ccc2c(O)c(N=Nc3ccc(N=Nc4ccc(S(=O)(=O)O)cc4)cc3)c(S(=O)(=O)O)cc2c1)c1ccccc1,outcome,[7],inactive
same,outcome,[8],inactive
same,outcome,[13],inactive
same,outcome,[12],inactive
same,outcome,[14],inactive
CCOC(=O)C(C#N)=C(c1ccccc1)c1ccccc1,AC50,PGR (gene 5241) [3],15.2 µM (active)
same,outcome,[4],inactive
same,outcome,[15],inactive
same,AC50,PGR (gene 5241) [16],23 µM (active)
same,outcome,[5],inactive
same,outcome,[6],inactive
C=C1CC[C@H](O)C/C1=C/C=C1\CCC[C@]2(C)[C@@H]([C@H](C)/C=C/[C@H](C)C(C)C)CC[C@@H]12,outcome,PGR (gene 5241) [3],inactive
same,outcome,[15],inactive
same,outcome,PGR (gene 5241) [16],inactive
same,outcome,[5],inactive
O=C(Nc1ccc2c(c1)Cc1ccccc1-2)C(F)(F)F,outcome,PGR (gene 5241) [17],inactive
same,AC50,PGR (gene 5241) [3],19.6 µM (active)
same,outcome,[4],inactive
same,outcome,[15],inactive
same,outcome,PGR (gene 5241) [18],inactive
same,AC50,PGR (gene 5241) [16],62.9 µM (active)
same,outcome,[5],inactive
same,outcome,[6],inactive
Clc1ccc(C(c2ccccc2Cl)C(Cl)Cl)cc1 (stereo not given),AC50,PGR (gene 5241) [3],11 µM (active)
same,outcome,[4],inactive
same,outcome,[15],inactive
same,AC50,PGR (gene 5241) [16],13.1 µM (active)
O=Cc1ccccc1S(=O)(=O)O,outcome,[1],inactive
same,outcome,THRA (gene 7067) [2],inactive
CCCOC(=O)c1c(Cl)c(Cl)c(Cl)c(Cl)c1C(=O)OCCC,AC50,PGR (gene 5241) [3],9.87 µM (active)
same,outcome,[4],inactive
same,outcome,[15],inactive
same,AC50,PGR (gene 5241) [16],21.2 µM (active)
same,outcome,[5],inactive
same,outcome,[6],inactive
CC(=O)Nc1ccc(C(=O)CCl)cc1,outcome,THRA (gene 7067) [2],inactive
C=C[Si]1(C)O[Si](C)(C=C)O[Si](C)(C=C)O[Si](C)(C=C)O1 (stereo not given),outcome,[7],inactive
same,AC50,[8],87.1 µM (active)
same,outcome,[9],inactive
same,outcome,[11],inactive
same,outcome,[12],inactive
Oc1c(Cl)cc(Cl)c(Cl)c1Cc1c(O)c(Cl)cc(Cl)c1Cl,AC50,[19],12.7 µM (active)
same,outcome,THRA (gene 7067) [20],inactive
C[C@H](CCC(=O)NCC(=O)O)[C@H]1CC[C@H]2[C@@H]3[C@H](O)C[C@@H]4C[C@H](O)CC[C@]4(C)[C@H]3C[C@H](O)[C@]12C,outcome,[1],inactive
same,outcome,THRA (gene 7067) [2],inactive
N#Cc1ccc(CC(=O)c2cccc(C(F)(F)F)c2)cc1,AC50,PGR (gene 5241) [3],46.1 µM (active)
same,outcome,[4],inactive
same,outcome,[15],inactive
same,AC50,PGR (gene 5241) [16],32 µM (active)
same,outcome,[5],inactive
same,outcome,[6],inactive
